Among the data in ChEMBL document CHEMBL4513216, “Probing the Open Global Health Chemical Diversity Library for Multistage-Active Starting Points for Next-Generation Antimalarials” (ACS Infect Dis, 2020) are INHIBITION values, retold here.

About 2,700 (4%) of roughly 68,000 compounds showed an effect of 50% or more. Only a selection was taken, and strong results are over-represented in it overall.

This experiment concerns Plasmodium berghei. Kind of experiment: Screen against P. berghei liver stage (PbLuc), transformed with Luciferase, at 2uM. The experiment is classed as functional, HepG2. The settings on record: tested at 2 uM.
Turning to `Cc1nc(C)n(CC2CN(CCCc3ccccc3)CCO2)n1` (stereo not given), the INHIBITION is recorded as 40.72%.
Take `Cc1nc(C(=O)N2CCCC(c3nc(C(C)C)cs3)C2)c[nH]1` (stereo not given): the INHIBITION was 77.56%.
Regarding `COc1cccc(OCC2CCCN(C(=O)c3cnn(C)c3)C2)c1` (stereo not given), the INHIBITION is on record as 29.13%.
As to `CN1CC2(CCN(S(=O)(=O)C3CC3)CC2)c2ccccc21`, the INHIBITION stood at 13.26%.
As for `Cn1cc(N2CCC(NC(=O)c3ccccc3Cl)C2=O)cn1` (stereo not given), the figure is 28.95%.
Take `CNC(=O)c1cc2c(nc1NC(C)C)CCNCC2`: the INHIBITION came out at -9.98%.
As for `Cc1cccc(N2CCC3(CCN(C(=O)c4cccnc4)CC3)C2)n1`, the figure is 7.29%; as for `CSCCC(NC(N)=O)C(=O)NCc1cnn(-c2ccccc2)c1` (stereo not given), -12.03%.
`CCn1cc(CN2C[C@@H]3CCCN3C[C@H]2CCSC)cn1`: the INHIBITION is listed as -25.95%.
As for `Cc1ccc(F)cc1NC(=O)NCC(C)N1CCOCC1` (stereo not given), the figure is -0.54%.
Consider `CN1CCC2(C=C(C(=O)N(C)C)c3ccccc32)CC1`, for which the INHIBITION is listed as -10.89%.
For the molecule `CC(NC(=O)CCn1cccn1)c1cccs1` (stereo not given), the INHIBITION is recorded as -38.35%.
Regarding `Cc1csc2ncc(-c3ccnc(N4CCN(C)CC4)n3)c(=O)n12`, the INHIBITION was -23.11%.
As to `CCc1nnc(CN(CC)C(=O)C2CC(=O)N(C(C)(C)C)C2)o1` (stereo not given), the INHIBITION is recorded as 50.86%.
On to `CN(C[C@@H]1CCC[C@@H]2CN(Cc3cccnc3)C[C@@H]21)C1CC1`, for which the INHIBITION was determined as 61.09%.
In the case of `Cn1ccnc1CN(CCO)C(=O)c1cc2ccccc2o1`, the INHIBITION was 22.27%.
As to `COc1ncc(CN(C)C2CCN(C(C)C)CC2)cn1`, the INHIBITION came out at 36.08%.
`CC1CCc2nc(O)c(C(=O)NCc3ccncc3)cc2C1` (stereo not given): the INHIBITION is 1.06%.
For the molecule `CCCc1cc(=O)[nH]c(-n2nc(C3CC3)cc2N)n1`, the INHIBITION is recorded as -67.99%.
With `CC(C)n1[nH]c(=O)c2c1NC(=O)CC2c1cccnc1` (stereo not given), the INHIBITION is given as -35.44%.
`Cc1cccc(CN2C[C@@H]3CN(C(=O)C4CC=CC4)C[C@@H]3C2=O)n1`: the INHIBITION stood at 54.01%.
On to `O=C(Nc1cccc(CNCc2cccnc2)c1)C1CCCC1`, for which the INHIBITION is 14.53%.
With `O=C(Cc1c(F)cccc1F)N1CCN(CC(=O)N2CCCC2)CC1`, the INHIBITION is on record as 57.95%.
As to `CCN(C(=O)NCCc1cccc(F)c1F)C(C)CS(C)(=O)=O` (stereo not given), the INHIBITION is listed as 64.2%.
For the molecule `Cn1cccc1C(=O)N1CCc2ncnc(C3CC3)c2CC1`, the INHIBITION worked out at 11.72%.
Regarding `Cn1cccc1C(=O)N1CCC2(CC1)CN(S(C)(=O)=O)c1ccccc12`, the INHIBITION came to 38.64%.
For the molecule `CN(Cc1ccc(C#N)cc1)CC1CCS(=O)(=O)C1` (stereo not given), the INHIBITION is given as 54.78%.
As for `COc1ccc(-c2c(C)nn3c(=N)c(C#N)n[nH]c23)cc1OC`, the INHIBITION was 1.04%.
As for `Cn1cnnc1C1CCN(C(=O)CCCOc2ccccc2)CC1`, the figure is 23.31%; as for `O=S1(=O)COCCN1Cc1ccc(Cl)c(Cl)c1`, -31.95%.
Turning to `Cc1cc(CNCCNS(C)(=O)=O)sc1Br`, the INHIBITION is on record as 20.76%.
On to `CC(C)NC(=O)N1CCC2(CC1)[C@@H]1CN(C(=O)N(C)C)C[C@@H]1C(=O)N2C`, for which the INHIBITION was 24.36%.
For the molecule `c1ccc(COC[C@H]2CC[C@H]3[C@H](CCN3Cc3ccccn3)O2)nc1`, the INHIBITION is on record as 4.54%.
`CC(C)Nc1nc2c(c(N(C)C)n1)CCN(Cc1nccn1C)CC2`: the INHIBITION was 28.11%.
On to `COC(=O)c1ccc(CNCc2cn(C)nc2C)cc1`, for which the INHIBITION worked out at 14.26%.
In the case of `COc1ccc(CNC[C@H]2COCc3nc4cccnc4n32)cn1`, the INHIBITION is listed as -8.63%.
For `Cn1cc(CNC2CCc3c(ccc(=O)n3Cc3cccnc3)C2)cn1` (stereo not given), the INHIBITION was 17.69%.
With `Cc1nn(C)cc1CN1CCCC(n2c(=O)oc3ccc(Cl)cc32)C1` (stereo not given), the INHIBITION was 13.17%.
In the case of `O=C(c1cc(-c2ccco2)nc2c(Cl)cccc12)N1CC[C@H]2CNC[C@H]21`, the INHIBITION amounted to 53.98%.
Next, `CN(C)Cc1nn(C)c2c1CCN(C(=O)CC1CC1)C2`: -1.31%; `COc1ccccc1C(NC(=O)CN(C)C(C)C)c1noc(C)n1` (stereo not given): 1.8%; `CN(C)Cc1cnc2n1CCN(C(=O)NC1CCCC1)CC2`: 16.03%.
On to `O=C(O)c1nnn(-c2ccccc2F)c1-c1ccncc1`, for which the INHIBITION was 37.61%.
Take `CN1CCC(N(C)C[C@H]2CC[C@@H](Cc3cccc(O)c3)O2)CC1`: the INHIBITION was -66.38%.
Regarding `CCc1nc(CN2CCCN(C(=O)C3CCOC3)CC2)cs1` (stereo not given), the INHIBITION is given as 56.03%.
As for `COc1ccnc(N2CCN(Cc3ncc(-c4ccccc4)o3)CC2)n1`, the figure is -41.69%; as for `Cc1nc(C)c(CN2CCOC[C@H](Oc3ccc(S(C)(=O)=O)cc3)C2)s1`, -40.15%; as for `Cc1nnsc1C(=O)NCc1cccnc1N(C)C`, 6.17%.
Next, `CN1CCOC(CNCc2csc(C3CCCC3)n2)C1` (stereo not given): 60.71%; `Cc1nc(C2CCN(S(C)(=O)=O)CC2)nc2c1CCC(=O)N2CC(C)C`: 0.12%.
Turning to `O=C1CC(c2ccccc2)C2(CCN(Cc3ccncc3)CC2)N1` (stereo not given), the INHIBITION is recorded as 54.07%.
As for `CSCC(=O)N[C@H]1CN(CC2CCOCC2)C[C@@H]1c1ccccc1`, the INHIBITION is given as 37.15%.
Turning to `O=C(NCc1ccccn1)[C@@]12CCO[C@@H]1CCN(c1ncccn1)C2`, the INHIBITION came to -20.87%.
Next, `O=C(O)[C@@H]1CN(Cc2c[nH]c(CC3CCCC3)n2)C[C@H]1c1ccncc1`: 25.35%; `CCN(Cc1ncc(C(C)(C)C)o1)Cc1ccccc1C`: -47.18%; `CCCc1nc(CN2CCCC2c2cnn(C)c2)cs1` (stereo not given): 58.52%.
On to `CC(C)(C)CCN1CCN(Cn2nccc2-c2cccnc2)CC1`, for which the INHIBITION is listed as -15.83%.
On to `CNc1oc(COc2ccc3c(c2)OCO3)nc1C#N`, for which the INHIBITION is reported as -6.53%.
Take `CNC(=O)c1ccnc(CC2COc3c(cccc3OC)C2)c1` (stereo not given): the INHIBITION amounted to -12.13%.
In the case of `Cc1nc(N2CCCC2)nc2c1CCN(C(=O)CC1CC1)CC2`, the INHIBITION is -24.79%.
As for `CCC(C)(CNC(=O)Nc1nncs1)N1CCOCC1` (stereo not given), the INHIBITION is given as -42.64%.
As for `COc1c(C2CCCN2Cc2nnc(C3CC3)n2C)c(C)nn1C` (stereo not given), the INHIBITION came to 28.1%.
As for `Cc1cc(CNCC2(O)CCOCC2)ccc1Br`, the figure is -6.29%; as for `O=C(CN1CCCC1)N1CCCC(c2cc(=O)n3c(n2)CCCCC3)C1` (stereo not given), 18.22%.
In the case of `COCCN1CCC(CNC(=O)C2(c3cccc(C)c3)CC2)CC1`, the INHIBITION is 3.9%.
Next, `COc1cccc(SCCCn2cnc3c(N)ncnc32)c1`: 52.19%.
As for `CCC(NC(=O)NCc1nncn1CC)c1ccc(OC)cc1` (stereo not given), the figure is -53.08%.
In the case of `Cn1nc(COc2cncnc2)c2c1CCN(Cc1ccco1)C2`, the INHIBITION stood at 8.36%.
For `CCC(C)Oc1ccc(CNCCc2c[nH]cn2)cc1Cl` (stereo not given), the INHIBITION is listed as 12.15%.
As to `CCN(C(=O)CSc1ccc(C(F)(F)F)cn1)C1CC1`, the INHIBITION is given as -69.56%.
Turning to `O=C(C1CCCCC1)N1CC2(CCNCC2)C1`, the INHIBITION is 27.1%.
As for `CCOc1ccccc1C(=O)N1CCCC1c1ncc2c(n1)CCNC2` (stereo not given), the INHIBITION was -2.7%.
Next, `CN1CCN(C[C@H]2CC[C@@H](Cc3ccc4c(c3)OCO4)O2)CC1`: 25.69%; `CN1CC2(CCN(C(=O)c3ccc4nonc4c3)CC2)CC1=O`: 10.02%; `FC1(F)CCN(Cc2ccccn2)CC12CCN(c1cccnc1)C2` (stereo not given): 2.07%.
For the molecule `COc1ncccc1CN1C[C@@H]2OCCN(CCN(C)C)[C@@H]2C1`, the INHIBITION is given as 22.18%.
In the case of `O=C1[C@@H]2CCN(Cc3ccncc3)C[C@@H]2OCCN1c1ccccc1`, the INHIBITION is on record as 2.71%.
With `Cc1nc(CC(C)C)cc(C(=O)N2C[C@@H](N(C)C)[C@H](C(C)C)C2)n1`, the INHIBITION is 0.55%.
Next, `CCO[C@@H]1CO[C@@]2(CCCN(C(=O)c3ccc(OC)c(F)c3)C2)C1`: -8.46%; `COCCCNC(=O)c1cc(-c2cnc(N(C)C)nc2)cn1CC1CC1`: 58.6%; `Cc1nc(CN2CCC3(CC2)CCN(C(=O)c2cscn2)C3)cs1`: 36.75%.
As for `Cn1ccnc(Sc2ccccc2)c1=O`, the INHIBITION is 50.53%.
Next, `Cn1c(N)nnc1SCc1ccc(Cl)cc1Br`: 45.82%; `CN1CCCCC1c1ncc2c(n1)CCN(Cc1ccc(F)cc1)C2` (stereo not given): 19.06%; `Cc1cc(C(=O)N2CCC3(CC2)c2nc[nH]c2CCN3CC(C)C)no1`: 37.63%.
For the molecule `CCn1nc(C)c(CNC(=O)c2nnc3ccc(Cl)cc3n2)c1C`, the INHIBITION was 26.56%.
Regarding `COC(=O)C(c1cc(F)ccc1F)N(C)C(=O)c1cnc(C)cn1` (stereo not given), the INHIBITION is 60.09%.
Regarding `CCCc1n[nH]c(C2CN(CCS(=O)(=O)CC)CCO2)n1` (stereo not given), the INHIBITION stood at -5.7%.
For `Nc1nccnc1C1CN(C(=O)c2cnc(C3CC3)nc2)CCO1` (stereo not given), the INHIBITION amounted to 39.9%.
Next, `Cc1ccc(OCCC(=O)N2CCC(c3nncn3C)CC2)c(C)c1`: 7.74%; `c1ncn(CC2CN(CCCOc3ccc4c(c3)OCO4)CCO2)n1` (stereo not given): 53.98%; `CO[C@@H]1CC[C@H]2[C@H]1OCCN2C(=O)c1ccc(C)nc1`: 29.89%.
Take `CCc1nc(CN2CCCN(C(=O)COCC3CC3)CC2)cs1`: the INHIBITION was 3.9%.
As for `Cc1cc(Cc2ccccc2)cc(C2CCCNC2)n1` (stereo not given), the INHIBITION was -24.98%.
On to `CS(=O)(=O)N1CCCC1c1ccnc2nccn12` (stereo not given), for which the INHIBITION is 12.35%.
Regarding `CC(=O)Nc1cnc(Oc2ccccc2F)nc1`, the INHIBITION was 8.41%.
On to `COc1ccc(C(=O)N(Cc2cnn(C)c2)C(C)C)cc1Br`, for which the INHIBITION was 9.36%.
For `Cc1cnn(CC2CCCN2C(=O)c2cnc3n[nH]c(C)c3c2)c1` (stereo not given), the INHIBITION is -27.31%.
For the molecule `CC(Cn1ccnc1)NC(=O)NCCN1CCCCCC1=O` (stereo not given), the INHIBITION was found to be 17.18%.
For the molecule `Cc1ccc(CN2C(=O)CCC23CCC(NC2CCOC2)CC3)cc1` (stereo not given), the INHIBITION was 29.85%.
With `CC(C#N)CNS(=O)(=O)c1ccc(F)c(Br)c1` (stereo not given), the INHIBITION is recorded as -27.36%.
On to `c1csc(-c2nc(CN3CCOC(Cn4cncn4)C3)cs2)c1` (stereo not given), for which the INHIBITION worked out at 66.97%.
Consider `Cn1cc(C(=O)CC2CCCN2C(=O)c2ccc(Cl)cn2)cn1` (stereo not given), for which the INHIBITION is 24.55%.
With `CCCc1cc(NC2CCc3ncnn3C2)n2ncnc2n1` (stereo not given), the INHIBITION was determined as 8.91%.
As for `COc1ccc(C2CCCCCN2S(N)(=O)=O)cc1` (stereo not given), the figure is -16.65%.
